Sampled rows, rich in hits. Any-hit rate of the full collection: about 1.1%.
ALOX12 inh: Primary qHTS assay for inhibitors of human arachidonate 12S-lipoxygenase (ALOX12): Round 2. Polyunsaturated fatty acid lipoxygenase ALOX12 (Homo sapiens), P18054. purified 12hLO, xylenol orange hydroperoxide absorbance. Potency, µM (series often up to 108 µM), for inactives: at the highest dose activity change, negative = inhibition, hits mostly inhibitors. hit rate 1.1% among 580,000; further: on the % scale 0 is the no-effect control and ±100 the full control effect
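Purified human 12hLO at 150 nM in 25 mM Hepes, 0.01% Triton X-100, pH 7.0, preincubated 15 min at room temperature with compound. Reaction started with 40 uM arachidonic acid, 30 min at room temperature. Hydroperoxide measured by Fe-xylenol orange, 573/405 nm absorbance ratio.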
TSG101-PTAP inh: qHTS Assay for Iinhibitors of HIV-1 Budding by Blocking the Interaction of PTAP/TSG101 | Potency, µM (doses to about 115 µM), inactives show top-dose activity change, negative = inhibition, hits mostly inhibitors | Fluorescence polarization, FITC-PTAP peptide / Tsg101 binding | 340,000 tested, under 10 active | Tumor susceptibility gene 101 protein (Homo sapiens), Q99816; active means well fitted inhibition curve with a large enough effect in the main read-out, with a control signal flat, not every such curve was filed as active; inconclusive means small, poorly fitted or top-dose-only effect, or effect the other way, or a change in a side signal; inactive means no such curve, though single readings can be large or run the other way; further: % of control where 0% means no effect
Target sequence (Q99816 whole entry, looked up): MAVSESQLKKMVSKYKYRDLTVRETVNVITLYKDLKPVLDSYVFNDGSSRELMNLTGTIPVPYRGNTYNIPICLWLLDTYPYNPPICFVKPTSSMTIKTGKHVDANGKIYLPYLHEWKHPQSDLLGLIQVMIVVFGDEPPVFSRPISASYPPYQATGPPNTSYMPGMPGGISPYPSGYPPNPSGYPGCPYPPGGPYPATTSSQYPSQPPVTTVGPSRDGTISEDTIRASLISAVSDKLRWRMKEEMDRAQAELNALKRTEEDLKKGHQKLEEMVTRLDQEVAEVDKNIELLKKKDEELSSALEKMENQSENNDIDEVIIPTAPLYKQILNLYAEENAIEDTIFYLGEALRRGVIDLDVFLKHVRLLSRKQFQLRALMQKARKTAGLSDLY
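Steps: Tsg101 binding domain dispensed (10 uM final), compounds pinned in DMSO, FITC-labeled PTAP-motif peptide added (50 nM final); after 20 min binding at room temperature, polarization measured.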
USP2a inh: qHTS Assay for Inhibitors of Ubiquitin-specific Protease USP2a Using CHOP2 as the Reporter; Ubiquitin carboxyl-terminal hydrolase 2 (Homo sapiens), O75604; Potency, µM (highest dose often 38.3 µM), for inactives: at the top dose activity change, negative = inhibition, most hits filed as inhibitors; hit rate 0.01% among 330,000; USP2 core, Ub-CHOP2 coupled fluorogenic reporter, 485/531;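 further: plate controls were DMSO wells for no effect and full inhibition by NEM control for full effect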
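Cell-free coupled assay: 10nM USP2 core preincubated 30min RT with compound in Tris-HCl pH 8.0/CaCl2/CHAPS buffer, then 25nM Ub-CHOP2 and 25nM reporter substrate; fluorescence (Ex 485/Em 531) read after 60min RT, normalized to NEM inhibition, concentration-response curves fitted.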
Eya2 inh: qHTS Assay for Inhibitors of the Phosphatase Activity of Eya2; Protein phosphatase EYA2 (Homo sapiens), O00167; recombinant Eya2, OMFP fluorescence dephosphorylation (OMFP is methylfluorescein phosphate); Potency, µM (titrated, usually from 76.9 µM), inactives show at the top dose activity, negative = inhibition, most hits filed as inhibitors; hit rate 0.006% among 330,000; further: on the % scale 0 is the no-effect control and ±100 the full control effect
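Eya2 (0.2 uM) preincubated 10 min at ambient with compound, then OMFP substrate added at 50 uM; 10 min reaction in 50 mM HEPES pH 7.5, 50 mM NaCl, 5 uM MgCl2, 0.05% BSA, 1 mM DTT. Fluorescence read at Ex 485/Em 525 nm.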
Active calls of the source: *; ? = inconclusive; nt = no result shown; ! = not active in a repeat; [ ] = dose if it differs, or a comment. Unless noted, the call rests on the fitted dose curve; in most records, active means well fitted curve in the direction sought with a large enough effect; inconclusive means small, poorly fitted or top-dose-only effect, or another doubt; inactive means no such curve, though single readings can be large; an effect the other way counts as inactive or inconclusive. Potency means the concentration at half of the fitted maximal effect.

SMILES | ALOX12 inh | TSG101-PTAP inh | USP2a inh | Eya2 inh
C1CNC(CN2CCOCC2)C1 (stereo unspecified) | 8.9µM* | nt | nt | nt
O=C(C[C@@H]1O[C@H](CNS(=O)(=O)c2ccccc2)[C@@H](O)[C@H]1O)N1CCN(c2ccccc2)CC1 | 6% | nt | nt | nt
CN1/C(=C\C(=O)Nc2ccc(Cl)cc2)C(C)(C)c2ccccc21 | -30% | 0% | 5% | -19%
Cc1cccc(-c2n[nH]c(=S)n2Cc2ccccc2)c1 | ? | -8% | -1% | 4%
O=C(NC1CCCc2c1[nH]c1ccccc21)c1cccs1 (stereo unspecified) | 45µM* | nt | nt | nt
COc1ccc(/C=C2/C(=O)ON=C2c2ccccc2)cc1OC | ? | -11% | -2% | 1%
S=C(Nc1ccccn1)NC1CCCC1 | 45µM* | -2% | 0% | 0%
Cc1cc(=O)oc2cc(OC(=O)c3cncc(Br)c3)ccc12 | 4% | -1% | 0% | -1%
Cn1cc(CN2CCC(C(=O)NC(c3ccc(F)cc3)c3ccc4ccccc4n3)CC2)c2ccccc21 (stereo unspecified) | 45µM* | nt | nt | nt
COC(=O)c1ccc(NC(=O)COc2c(C)[nH]ccc2=O)cc1 | 28% | nt | nt | nt
COc1ccc(CC(=O)OCC(=O)Nc2ncc(Cl)c(C)c2Cl)cc1 | 11µM* | -8% | 0% | 0%
CCOc1cc(C2/C(=C(\O)c3ccc(Cl)cc3)C(=O)C(=O)N2c2cc(C)on2)ccc1O (stereo unspecified) | 16µM* | nt | nt | nt
COc1cc(C(=O)N(Cc2cccnc2)Cc2cc3cc(C)ccc3[nH]c2=O)cc(OC)c1OC | 12% | nt | nt | nt
O=C(O)Cc1ccc(S(=O)(=O)Cc2ccccc2)cc1 | 1µM* | nt | nt | nt
Cc1noc(C)c1C(=O)N1Cc2ccccc2CC2(CCN(CC3CCNC3)CC2)C1 (stereo unspecified) | 2%[6.33 µM] | nt | nt | nt
CC(CCc1ccc(O)cc1)NCc1ccc(Br)cc1 (stereo unspecified) | 13µM* | -1% | -4% | -19%
CCCCCNC(=O)C(c1ccc(OC)cc1)n1c(=O)c(-c2ccco2)nc2ccccc21 (stereo unspecified) | 5.6µM* | nt | nt | nt
COc1ccc2cc(COC(=O)c3nn(C)c(=O)c4ccccc34)ccc2c1 | -37% | nt | nt | nt
CCCS(=O)(=O)c1c(S(=O)(=O)CCC)c2c(N)cccn2c1C(=O)c1ccc(Br)cc1 | 6.3µM* | 0% | -10% | 2%
CC(C)C[C@@H]1N[C@H](C(=O)NCc2ccccn2)Cc2c[nH]c3cccc1c23 | 121%[176 µM] | nt | nt | nt
COC(=O)[C@@H]1Cc2c([nH]c3ccccc23)[C@H]2C[C@@H](N3CCOCC3)C[C@@H](c3ccc(OC(F)(F)F)cc3)N21 | -4% | nt | nt | nt
CN(CC(=O)Nc1ccc(F)c(F)c1F)C(=O)CCc1nc2sc3c(c2c(=O)[nH]1)CCCC3 | 18µM* | -5% | 3% | -7%
O=C1CC(c2ccccc2OCc2ccc(F)cc2)c2cn[nH]c2N1 (stereo unspecified) | 75% | nt | nt | nt
Cc1c(CCl)cc(C(=O)O)cc1CCl | 5.6µM* | nt | nt | nt
Oc1c(C=NCc2ccc(F)cc2)[nH]c2ccc(Br)c(Cl)c12 | 13µM* | nt | -1% | -9%
SMILES | ALOX12 inh | TSG101-PTAP inh | USP2a inh | Eya2 inh
O=C(c1ccc(Cl)cc1)C(CN1CCCCCC1)c1ccccc1 (stereo unspecified) | -14% | nt | nt | nt
CCOC(=O)C1=C(O)/C(=C\c2cc(C)n(-c3ccccc3F)c2C)N=C1C | ? | -6% | 6% | 14%
CCNc1c(NC(=O)Nc2ccccc2)c(=O)oc2ccccc12 | -14% | nt | nt | nt
CCN1CCN(c2nc3ccccc3nc2C(C#N)S(=O)(=O)c2ccc(Cl)cc2)CC1 (stereo unspecified) | 45µM* | nt | nt | nt
Cc1c(C)c2cc(Cl)c(O)c(CN(C)C)c2oc1=O | -17% | -2% | 1% | 5%
Cc1ccc(S(=O)(=O)n2cccc2/C=C/[N+](=O)[O-])cc1 | 35µM* | nt | nt | nt
CCN(CC)c1ccc(S(=O)(=O)Nc2cc(Cl)ccc2Cl)cc1NC(=S)NC(=O)C1CCCC1 | ? | -2% | -18% | -2%
COc1cc(Cl)c(NC(=O)Cc2coc3cc(C)c(C)cc23)cc1OC | -18% | nt | nt | nt
CC#Cc1cc2c(cc1O)CCC1C2CCC2(C)C(O)CCC12 (stereo unspecified) | 45µM* | -4% | nt | nt
CC(C)(C)NC(=S)NNC(=O)[C@H]1C[C@@H]1c1ccccc1 | 121% | -1% | 5% | -10%
Cn1ncc2c(-c3ccc(Cl)cc3Cl)cc(C(=O)N3CCN(c4ncccn4)CC3)nc21 | 1%[6.33 µM] | nt | nt | nt
CCOC(=O)CSC1=Nc2ccccc2C2=NC(CC(=O)NCc3ccccc3)C(=O)N12 (stereo unspecified) | 10µM* | -2% | 2% | 4%
COc1cc(/C=C/C(=O)c2ccc3c(c2)OCO3)cc(Cl)c1O | ? | 29% | 2% | 17%
CCn1c(COc2cccc3cccnc23)nnc1SCC(=O)O | ? | -3% | -1% | 6%
COc1cccc(C(=O)N2CCC(c3nn(-c4ccc(Cl)cc4)c(=O)[nH]3)CC2)c1 | 35µM* | nt | nt | nt
CCS(=O)(=O)NCC1(COc2ccccc2)C[C@@H](O)[C@@H](O)C1 (stereo partly specified) | 56µM* | nt | nt | nt
CC(=O)Nc1ccc(CN2CCN(c3cc(Cl)ncn3)C(=O)C2)cc1 | 49% | nt | nt | nt
Cc1ccc(C)c(N=Cc2cc3c(cc2[N+](=O)[O-])OCO3)c1 | ? | -5% | -6% | 12%
O=C1NCc2ccccc2CC12CCCN(Cc1ccnc3ccccc13)C2 (stereo unspecified) | 22µM* | nt | nt | nt
O=c1oc(-c2ccc(O)c(O)c2)cc2cc(O)cc(O)c12 | 2.5µM* | 2% | -6% | 5%
Cn1cc(CN[C@H]2[C@H](O)[C@H](O)C[C@@H]2c2ccccc2)c2ccccc21 | 16%[176 µM] | nt | nt | nt
O=S(=O)(N[C@H]1CO[C@H]2[C@@H]1OC[C@@H]2n1cc(-c2ccccn2)nn1)c1cccs1 | 63µM* | nt | nt | nt
N#CC(c1ccccn1)(c1ncc(C(F)(F)F)cc1Cl)N1CCOCC1 (stereo unspecified) | -3% | nt | -1% | 4%
Nc1nc2c(s1)C(c1cc(Cl)ccc1F)CC(=O)N2 (stereo unspecified) | 35µM* | nt | nt | nt
Cc1ccc(C2NNC(=O)C2NC(=O)c2ccccc2)cc1 (stereo unspecified) | 25µM* | 1% | 1% | 8%
SMILES | ALOX12 inh | TSG101-PTAP inh | USP2a inh | Eya2 inh
O=C(NC1CC1)c1nc(-c2ccc(Cl)cc2Cl)c2ccccn12 | -5% | nt | nt | nt
Cc1cccc(OCCC(=O)OCC(=O)c2cc3ccccc3o2)c1 | 50µM* | nt | nt | nt
Cc1cccc(OCC2(CNC3CCOCC3)C[C@@H](O)[C@@H](O)C2)n1 (stereo partly specified) | 25µM* | nt | nt | nt
CCNC(=O)O[C@@H]1CO[C@H]2[C@@H]1OC[C@@H]2NC(=O)Nc1ccc(C(C)C)cc1 | 52%[176 µM] | nt | nt | nt
O=C(CSc1nnc(N2CCOCC2)n1-c1cccc(F)c1)N(Cc1ccco1)C1=CCCCC1 | -10% | nt | nt | nt
COc1ccc(/C=C/c2ccc3ccccc3n2)cc1OC | 28µM* | nt | nt | nt
CC(C)(C)c1ccc(O)c(N=Cc2cc3c(cc2[N+](=O)[O-])OCO3)c1 | 35µM* | -1% | -2% | -2%
COc1ccc(-c2ccc(C(=S)N3CCN(C(C)=O)CC3)o2)cc1 | 14µM* | -13% | 2% | -4%
CN(C)C(=O)c1cnc(Cc2c[nH]c3ccccc23)c(I)c1 | 14µM* | nt | nt | nt

Source: PubChem
